Source: PubChem BioAssay (NCI)
This is part of a sample that, as a whole, favours compounds with a hit. Of some 79,000 tested, about 15% had one in any assay. The source made the active and inactive calls. No stated cut-off is given here; in the data, active means growth inhibition above about 70%; inactive means the rest.

Experiment: NCI Yeast Anticancer Drug Screen. Data for the sgs1 mgt1 strain (AID 161);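 further: 0% = growth of cultures given vehicle only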
Details: S. cerevisiae sgs1 mgt1 strain, at 50.0 µM, stronger effect = higher value
Summary of the method: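 Mutant yeast exposed to compound; growth scored against vehicle-only wells.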

Which growth inhibition does the source give for `O=C(O)c1ccccc1C(c1ccccc1)c1ccccc1` here?
The growth inhibition was 85.8% (active).

For `OCC1(c2ccccc2)OC1c1ccccc1` (configuration not stated), which growth inhibition is on record?
Its growth inhibition is 37.6% (inactive).

For `COc1ccc(NS(=O)(=O)c2ccc(F)cc2)cc1`, which growth inhibition is on record?
The growth inhibition was 98.5% (active).

Which growth inhibition does the source give for `CCn1c2nc(=O)n(C)c(=O)c-2[n+]([O-])c2cc(C)ccc21` here?
Its growth inhibition is 44.5% (inactive).

With `O=[N+]([O-])C(=C(Nc1ccccc1)Nc1ccccc1)C(Cl)=C(Cl)Cl` as the molecule, how does the growth inhibition read?
The growth inhibition was 89.2% (active).

Which growth inhibition does the source give for `CCC/C(=N\NC(=S)N(C)C)c1ccccn1` here?
Its growth inhibition is 99.5% (active).

Which growth inhibition does the source give for `O=C(CSc1cc[o+]cc1)c1cccc([N+](=O)[O-])c1` here?
The growth inhibition was 68% (inactive).

For `CC12CCC(c3sc(N)c(C#N)c31)C2(C)C` (configuration not stated), which growth inhibition is on record?
Its growth inhibition is 34.5% (inactive).

Which growth inhibition does the source give for `N#CC(C#N)=C(C1CC1)C1CC1` here?
Its growth inhibition is -1.9% (inactive).

For `Cc1c(N=Nc2cccc(F)c2)c(-c2ccccc2)nn1C(N)=S`, which growth inhibition is on record?
The growth inhibition was 99.4% (active).

With `CN1COc2c(Cl)cc(Cl)cc2C1` as the molecule, how does the growth inhibition read?
The growth inhibition was -5.15% (inactive).

Which growth inhibition does the source give for `O=C1CCCCO1` here?
The growth inhibition was -27.1% (inactive).

Which growth inhibition does the source give for `Nc1cc2c(cc1/C=C(\C(=O)O)c1ccccc1)OCO2` here?
The growth inhibition was 56% (inactive).

For `Cc1cc2c(cc1C)C(=O)OC2=O`, which growth inhibition is on record?
Its growth inhibition is 36.3% (inactive).

For `C(/Cc1ccc2c(c1)OCO2)=N\NC1=NCCCCN1`, which growth inhibition is on record?
Its growth inhibition is -16.2% (inactive).

With `CCCCCCCCN(CCCCCCCC)CC(O)c1cc(-c2ccc(OC)cc2)nc2cc(Cl)ccc12` (configuration not stated) as the molecule, how does the growth inhibition read?
Its growth inhibition is 48.6% (inactive).

Which growth inhibition does the source give for `Cc1cc(C(=O)CBr)c(CN2C(=O)c3ccccc3C2=O)c(=O)n1C` here?
Its growth inhibition is 74.3% (active).

With `O=C(O)c1ccccc1-c1c2ccc(=O)c(Br)c-2oc2c(Br)c(O)ccc12` as the molecule, how does the growth inhibition read?
The growth inhibition was 99.5% (active).

For `O=C(Nc1cccc(NC(=O)c2cc(=O)c3ccccc3o2)n1)c1cc(=O)c2ccccc2o1`, which growth inhibition is on record?
The growth inhibition was 21.7% (inactive).

With `COC(=O)c1nc(=S)[nH]c(C(=O)OC)c1C(=O)c1ccc([N+](=O)[O-])cc1` as the molecule, how does the growth inhibition read?
Its growth inhibition is 96.5% (active).

Which growth inhibition does the source give for `COC1/C=C\C=C(/C)C(=O)Nc2cc3nc4cc(Br)ccc4oc-3c(c2=O)CC(C)CC(OC)C(O)C(C)/C=C(\C)C1OC(N)=O` (configuration not stated) here?
Its growth inhibition is 89.9% (active).

With `NC(=S)C(=S)N/C=C(/c1ccc(Cl)cc1)S(=O)(=O)Cc1ccc(Cl)cc1` as the molecule, how does the growth inhibition read?
Its growth inhibition is 96.8% (active).

Which growth inhibition does the source give for `O=C(Cc1ccccc1)c1ccccc1C(=O)NNc1ccccc1` here?
The growth inhibition was -8% (inactive).

Experiment: NCI Yeast Anticancer Drug Screen. Data for the cln2 rad14 strain (AID 165);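 further: 0% = growth equal to vehicle treated cultures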
Details: S. cerevisiae cln2 rad14 strain, at 5.0 µM (retest, dose inferred, filed as 0.5), stronger effect = higher value
Summary of the method: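 Growth of compound-exposed yeast (cln2 rad14 genotype) measured and expressed as inhibition relative to vehicle.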

For `Cc1cc(NCCCCCCCNc2cc(C)nc3cc(N)ccc23)c2ccc(N)cc2n1`, which growth inhibition is on record?
The growth inhibition was 12% (inactive).

For `C[C@]12CC[C@H]3[C@@H](CCC4=CC(=O)CC[C@@]43C)[C@@H]1CC[C@@H]2C(=O)C=O`, which growth inhibition is on record?
The growth inhibition was 5% (inactive).

With `COc1cc2c[n+](C)c3c4cc(OC)c(OCc5ccccc5)cc4c(OCc4ccccc4)cc3c2cc1OC` as the molecule, how does the growth inhibition read?
Its growth inhibition is 5% (inactive).

With `Nc1ncnc2c1c(-c1ccc(Cl)cc1)cn2-c1ccccc1` as the molecule, how does the growth inhibition read?
Its growth inhibition is 2% (inactive).

For `Cc1c[nH]c2nc(C)n(-c3ccccc3)c(=N)c12`, which growth inhibition is on record?
The growth inhibition was 2% (inactive).

For `COc1ccc(Cc2ccc3c(C)cc(Cl)nc3c2)cc1`, which growth inhibition is on record?
The growth inhibition was 1% (inactive).

Which growth inhibition does the source give for `COC(=O)c1ccc(NCc2c(O)ccc(O)c2Br)cc1Cl` here?
The growth inhibition was 25% (inactive).

For `CC1=CC(=O)c2c(O)c3c(c(O)c2C1=O)C1C(O)C(C3=O)C23C(=O)c4c(O)c(C)cc(O)c4C(O)=C2C(=O)CC(O)C13` (configuration not stated), which growth inhibition is on record?
The growth inhibition was 14% (inactive).

Which growth inhibition does the source give for `CC(C)(O)[C@H](CCO)O[Si](c1ccccc1)(c1ccccc1)C(C)(C)C` here?
The growth inhibition was 17% (inactive).

With `COC(=O)/C(C#N)=C(/SC)N(C)C` as the molecule, how does the growth inhibition read?
The growth inhibition was 6% (inactive).

For `N#CC(C(=O)CCCC(=O)Nc1ccc(Cl)cc1)c1ccccc1Cl` (configuration not stated), which growth inhibition is on record?
The growth inhibition was -2% (inactive).

With `FC(F)(F)c1cccc(Nc2ccc3cnc4ccccc4c3c2)c1` as the molecule, how does the growth inhibition read?
Its growth inhibition is -5% (inactive).

Which growth inhibition does the source give for `CN1C(/C=C/c2ccc(O)c3ncccc23)CCC2CCCC(O)C21` (configuration not stated) here?
The growth inhibition was -12% (inactive).

For `N#CC1(C#N)C(C#N)(C#N)C12CCCC2`, which growth inhibition is on record?
The growth inhibition was 1% (inactive).

For `O=C1C(Cl)=C(Cl)C(=O)C2=C1CC(Cl)C(Cl)C2` (configuration not stated), which growth inhibition is on record?
Its growth inhibition is 37% (inactive).

For `N#CC(/C=C/c1ccccc1)(NO)Nc1cccc(Cl)c1` (configuration not stated), which growth inhibition is on record?
The growth inhibition was 10% (inactive).

For `O=C(O)c1ccccc1C(c1ccccc1)c1ccccc1`, which growth inhibition is on record?
Its growth inhibition is 13% (inactive).

Which growth inhibition does the source give for `OCC1(c2ccccc2)OC1c1ccccc1` (configuration not stated) here?
Its growth inhibition is -66% (inactive).

Which growth inhibition does the source give for `COc1ccc(NS(=O)(=O)c2ccc(F)cc2)cc1` here?
Its growth inhibition is 6% (inactive).

With `CCn1c2nc(=O)n(C)c(=O)c-2[n+]([O-])c2cc(C)ccc21` as the molecule, how does the growth inhibition read?
Its growth inhibition is -2% (inactive).

With `O=[N+]([O-])C(=C(Nc1ccccc1)Nc1ccccc1)C(Cl)=C(Cl)Cl` as the molecule, how does the growth inhibition read?
Its growth inhibition is 91% (active).

Which growth inhibition does the source give for `CCC/C(=N\NC(=S)N(C)C)c1ccccn1` here?
Its growth inhibition is 80% (active).

With `O=C(CSc1cc[o+]cc1)c1cccc([N+](=O)[O-])c1` as the molecule, how does the growth inhibition read?
The growth inhibition was -5% (inactive).

For `CC12CCC(c3sc(N)c(C#N)c31)C2(C)C` (configuration not stated), which growth inhibition is on record?
Its growth inhibition is 3% (inactive).

With `N#CC(C#N)=C(C1CC1)C1CC1` as the molecule, how does the growth inhibition read?
Its growth inhibition is -56% (inactive).

With `Cc1c(N=Nc2cccc(F)c2)c(-c2ccccc2)nn1C(N)=S` as the molecule, how does the growth inhibition read?
Its growth inhibition is -5% (inactive).

Which growth inhibition does the source give for `CN1COc2c(Cl)cc(Cl)cc2C1` here?
Its growth inhibition is -3% (inactive).

For `O=C1CCCCO1`, which growth inhibition is on record?
Its growth inhibition is 3% (inactive).

For `Nc1cc2c(cc1/C=C(\C(=O)O)c1ccccc1)OCO2`, which growth inhibition is on record?
Its growth inhibition is -4% (inactive).

For `Cc1cc2c(cc1C)C(=O)OC2=O`, which growth inhibition is on record?
The growth inhibition was 1% (inactive).

Which growth inhibition does the source give for `C(/Cc1ccc2c(c1)OCO2)=N\NC1=NCCCCN1` here?
Its growth inhibition is 0% (inactive).

For `CCCCCCCCN(CCCCCCCC)CC(O)c1cc(-c2ccc(OC)cc2)nc2cc(Cl)ccc12` (configuration not stated), which growth inhibition is on record?
The growth inhibition was 8% (inactive).

For `Cc1cc(C(=O)CBr)c(CN2C(=O)c3ccccc3C2=O)c(=O)n1C`, which growth inhibition is on record?
The growth inhibition was 11% (inactive).

With `O=C(O)c1ccccc1-c1c2ccc(=O)c(Br)c-2oc2c(Br)c(O)ccc12` as the molecule, how does the growth inhibition read?
The growth inhibition was 14% (inactive).

With `O=C(Nc1cccc(NC(=O)c2cc(=O)c3ccccc3o2)n1)c1cc(=O)c2ccccc2o1` as the molecule, how does the growth inhibition read?
The growth inhibition was 21% (inactive).

With `COC(=O)c1nc(=S)[nH]c(C(=O)OC)c1C(=O)c1ccc([N+](=O)[O-])cc1` as the molecule, how does the growth inhibition read?
Its growth inhibition is 2% (inactive).

Which growth inhibition does the source give for `COC1/C=C\C=C(/C)C(=O)Nc2cc3nc4cc(Br)ccc4oc-3c(c2=O)CC(C)CC(OC)C(O)C(C)/C=C(\C)C1OC(N)=O` (configuration not stated) here?
The growth inhibition was 50% (inactive).

With `NC(=S)C(=S)N/C=C(/c1ccc(Cl)cc1)S(=O)(=O)Cc1ccc(Cl)cc1` as the molecule, how does the growth inhibition read?
Its growth inhibition is -19% (inactive).

For `O=C(Cc1ccccc1)c1ccccc1C(=O)NNc1ccccc1`, which growth inhibition is on record?
Its growth inhibition is 4% (inactive).
